This passage reports growth inhibition, inhibition and outcome results from PubChem BioAssay.

Experiment [1] is described as follows: antimalarial activity against Dd2 strain (AID 2302;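 active means growth inhibition above 50% at the single 2 µM test dose, taken to imply half-maximal potency below 2 µM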;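 further: 0% = DMSO untreated growth and 100% = chloroquine plus artemisinin killed control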). The following applies: P. falciparum Dd2 in RBCs, LDH growth readout, 72 h; at 2 µM; stronger effect = higher value.
Experiment [2] can be described thus: HepG2 cytotoxicity, primary screen, cytotoxicity control for P. falciparum antimalarial project, cell-based, ATP luminescence (AID 2303;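 active means inhibition above 50%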;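 further: 0% = DMSO wells and 100% = digitonin-killed cells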). To be noted: HepG2 viability, 24-48 h, at 10 µM, stronger effect = higher value.
For experiment [3], the target named is L-lactate dehydrogenase (Plasmodium falciparum (isolate CDC / Honduras)) (UniProt Q27743). Briefly: PfLDH activity inhibition – cell lysate, 3D7 strain, counter-screen for P. falciparum growth inhibition project (AID 2304).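 Further: 0% = vehicle and 100% = reference inhibitor.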 The following applies: P. falciparum 3D7 crude extract, LDH APAD/NBT absorbance; at 2 µM; stronger effect = higher value. A general note: Counterscreens check selectivity or assay interference.
Chain of L-lactate dehydrogenase (Plasmodium falciparum (isolate CDC / Honduras)) (Q27743 whole entry, looked up): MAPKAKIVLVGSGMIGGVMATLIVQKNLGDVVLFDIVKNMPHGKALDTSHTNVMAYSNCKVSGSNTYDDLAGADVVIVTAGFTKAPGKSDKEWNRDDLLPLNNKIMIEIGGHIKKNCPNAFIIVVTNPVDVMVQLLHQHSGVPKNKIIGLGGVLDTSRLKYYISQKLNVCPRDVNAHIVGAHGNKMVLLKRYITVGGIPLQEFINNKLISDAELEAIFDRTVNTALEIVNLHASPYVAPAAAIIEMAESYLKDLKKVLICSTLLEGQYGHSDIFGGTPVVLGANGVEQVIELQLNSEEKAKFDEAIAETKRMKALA

Experiment [4] is described as follows: inhibition of 3D7 malaria parasite growth – strain 3D7 (AID 2306).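 Further: 0% = DMSO wells and 100% = chloroquine plus artemisinin control wells.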 The following applies: P. falciparum 3D7 erythrocytic growth, LDH absorbance, 72 h; at 2 µM; stronger effect = higher value.
Experiment [5] addresses Calcium-dependent protein kinase 1 (Plasmodium falciparum (isolate 3D7)) (UniProt P62344). Briefly: PfCDPK1 kinase inhibitors, biochemical, TCAMS library (AID 1159585; cut-off not given, nearly all actives have IC50 up to about 0.98 µM;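 further: inhibitors leave more ATP so luminescence rises with inhibition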). The following applies: recombinant PfCDPK1, Kinase-Glo ATP depletion luminescence. (Kinase-Glo reads ATP consumption through a luciferase reaction.)
The target of experiment [6] is Plasmodium falciparum protein kinase 6 (PK6, PF3D7_1337100) (UniProt Q8IDW1). Briefly: PfPK6 kinase inhibitors, biochemical, TCAMS library (AID 1159586). The following applies: recombinant PfPK6, Kinase-Glo ATP depletion luminescence.
Chain of Plasmodium falciparum protein kinase 6 (PK6, PF3D7_1337100) (Q8IDW1 1-305): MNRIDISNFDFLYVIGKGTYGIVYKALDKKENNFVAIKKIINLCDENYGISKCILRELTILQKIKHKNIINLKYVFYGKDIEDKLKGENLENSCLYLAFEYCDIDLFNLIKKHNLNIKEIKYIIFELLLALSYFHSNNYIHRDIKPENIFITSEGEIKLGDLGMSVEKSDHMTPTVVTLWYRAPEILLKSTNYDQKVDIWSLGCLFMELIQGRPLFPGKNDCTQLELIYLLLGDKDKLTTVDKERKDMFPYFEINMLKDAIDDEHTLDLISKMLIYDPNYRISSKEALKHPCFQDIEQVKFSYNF
For experiment [7], the target named is Protein kinase 7 (PK7), Plasmodium falciparum 3D7 (PF3D7_0213400) (UniProt Q7YTF7). Briefly: inhibition of Plasmodium PK7 catalytic activity – biochemical, TCAMS antimalarial set, Kinase-Glo luminescence (AID 1159587). The following applies: recombinant PfPK7, Kinase-Glo ATP depletion luminescence.
Chain of Protein kinase 7 (PK7), Plasmodium falciparum 3D7 (PF3D7_0213400) (Q7YTF7 1-343): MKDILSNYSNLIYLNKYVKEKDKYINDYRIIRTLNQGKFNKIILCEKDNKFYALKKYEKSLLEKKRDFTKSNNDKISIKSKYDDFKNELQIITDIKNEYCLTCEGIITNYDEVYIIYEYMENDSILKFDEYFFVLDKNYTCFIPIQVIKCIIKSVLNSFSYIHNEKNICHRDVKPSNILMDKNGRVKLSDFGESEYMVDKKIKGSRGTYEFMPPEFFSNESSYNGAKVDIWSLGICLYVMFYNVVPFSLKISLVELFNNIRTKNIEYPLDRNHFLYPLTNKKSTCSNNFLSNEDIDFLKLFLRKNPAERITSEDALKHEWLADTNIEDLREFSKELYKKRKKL
The target in experiment [8] is Calcium-dependent protein kinase 4 (Plasmodium falciparum (isolate 3D7)) (UniProt Q8IBS5). As to the kind of experiment: PfCDPK4 kinase inhibitors, biochemical, TCAMS library (AID 1159588; cut-off not given, nearly all actives have IC50 up to about 0.91 µM). To be noted: recombinant PfCDPK4, Kinase-Glo ATP depletion luminescence.
Chain of Calcium-dependent protein kinase 4 (Plasmodium falciparum (isolate 3D7)) (Q8IBS5 whole entry, looked up): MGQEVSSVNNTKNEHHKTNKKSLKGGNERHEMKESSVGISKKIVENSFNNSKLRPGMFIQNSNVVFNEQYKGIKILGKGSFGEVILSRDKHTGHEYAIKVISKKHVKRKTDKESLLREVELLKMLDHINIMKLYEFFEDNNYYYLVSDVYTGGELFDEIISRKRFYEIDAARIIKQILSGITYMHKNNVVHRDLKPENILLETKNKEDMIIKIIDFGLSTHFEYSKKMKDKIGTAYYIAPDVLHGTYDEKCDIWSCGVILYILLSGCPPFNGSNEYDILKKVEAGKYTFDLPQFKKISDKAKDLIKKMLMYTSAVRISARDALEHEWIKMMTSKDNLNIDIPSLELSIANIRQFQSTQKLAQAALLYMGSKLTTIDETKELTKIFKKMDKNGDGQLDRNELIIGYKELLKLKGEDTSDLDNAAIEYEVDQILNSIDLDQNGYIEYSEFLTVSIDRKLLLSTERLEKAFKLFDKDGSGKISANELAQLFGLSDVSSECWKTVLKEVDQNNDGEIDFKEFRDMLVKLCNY

A number with no mark means an inactive call. For some of these results: Potency and affinity values are given separately. Activity calls are given as the source filed them. Unless noted, how the calls were made is not given here.

Chain of Calcium-dependent protein kinase 1 (Plasmodium falciparum (isolate 3D7)) (P62344 whole entry, looked up): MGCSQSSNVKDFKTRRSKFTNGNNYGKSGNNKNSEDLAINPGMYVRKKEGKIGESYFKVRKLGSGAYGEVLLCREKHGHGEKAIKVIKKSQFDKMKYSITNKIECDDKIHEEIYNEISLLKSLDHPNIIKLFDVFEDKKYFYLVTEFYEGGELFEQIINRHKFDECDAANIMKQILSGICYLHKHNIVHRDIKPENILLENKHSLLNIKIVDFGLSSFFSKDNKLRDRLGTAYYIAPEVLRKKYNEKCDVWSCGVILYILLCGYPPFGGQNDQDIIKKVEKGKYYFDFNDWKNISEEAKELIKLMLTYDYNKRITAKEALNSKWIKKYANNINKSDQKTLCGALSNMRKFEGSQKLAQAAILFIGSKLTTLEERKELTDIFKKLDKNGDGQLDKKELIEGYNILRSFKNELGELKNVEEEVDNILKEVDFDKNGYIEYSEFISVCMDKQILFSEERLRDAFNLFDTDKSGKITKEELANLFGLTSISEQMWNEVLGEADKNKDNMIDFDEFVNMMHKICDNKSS

Broadly, the inhibition is the change of the read-out against control, counted positive when it falls. Turning to `CCCC(C)NC[C@@H](O)[C@H](Cc1ccccc1)NC(=O)c1cc(NCC)cc(N2CCCCS2(=O)=O)c1` (stereo not given in full), the results for the growth inhibition in experiment [1] and in experiment [4] were 98% (active) and 101% (active), respectively. Moreover, the values for the inhibition in experiment [2] and in experiment [3] were -4% and -2%, respectively. The result in experiment [5], in experiment [6], in experiment [7] and in experiment [8] was inactive.

As to `CC(=O)Nc1ccc(C(=O)Nc2cccc(-c3ccc(-c4nc5ccc(F)cc5[nH]4)s3)c2)cn1`, the growth inhibition in experiment [1] is 97% (active); in experiment [4], 101% (active). Moreover, the inhibition was 33% in experiment [2] and 3% in experiment [3]. Moreover, the result in experiment [5], in experiment [6], in experiment [7] and in experiment [8] was inactive.

Take `Cc1cc(F)ccc1-c1nc(N(C)CCN(C)C(=O)N(C)c2ccccc2)nc2c1ccc(=O)n2-c1c(F)cccc1F`: the growth inhibition in experiment [1] is 77% (active); in experiment [4] it was 87% (active). The inhibition is -1% in experiment [2] and 2% in experiment [3]. In addition, the outcome in experiment [5], in experiment [6], in experiment [7] and in experiment [8] was inactive.

On to `COc1ccc(-c2cnc3ccc(NCc4ccc(S(N)(=O)=O)cc4)nn23)cn1`, for which the growth inhibition in experiment [1] and in experiment [4] was 98% (active) in each case. The inhibition in experiment [2] is 16%; in experiment [3], 0%. The outcome in experiment [5], in experiment [6], in experiment [7] and in experiment [8] was inactive.

Take `Cc1ccc(C(CC(=O)Nc2nccs2)c2ccc(OC(C)C)cc2)cc1` (stereo not given): the growth inhibition in experiment [1] is 90% (active); in experiment [4], 94% (active). Further, the inhibition in experiment [2] is 5%; in experiment [3], 3%. The result in experiment [5], in experiment [6], in experiment [7] and in experiment [8] was inactive.

For the compound `FC(F)(F)c1ccc(N2CCCN(Cc3cccc(-c4ccccc4CNCc4ccc5c(c4)OCO5)c3)CC2)nc1`, the growth inhibition in experiment [1] is 11%; in experiment [4], 87% (active). Besides, the inhibition in experiment [2] was 23%; in experiment [3] it was 3%. Moreover, the result in experiment [5], in experiment [6], in experiment [7] and in experiment [8] was inactive.

Consider `COc1ccc(CN2CCN(Cc3cc(Cl)ccc3O)CC2CCO)c(C)c1C` (stereo not given), for which the results for the growth inhibition in experiment [1] and in experiment [4] were 76% (active) and 94% (active), respectively. Also, the inhibition in experiment [2] was 1%; in experiment [3], 3%. In addition, the outcome in experiment [5], in experiment [6], in experiment [7] and in experiment [8] was inactive.

For `Cc1c2ccncc2c(C)c2c1[nH]c1cc(Cc3ccccc3)c(O)cc12`, the growth inhibition in experiment [1] was 99% (active); in experiment [4] it was 100% (active). Moreover, the inhibition in experiment [2] was 99% (active); in experiment [3] it was -4%. Also, the result in experiment [5], in experiment [6], in experiment [7] and in experiment [8] was inactive.

In the case of `COc1ccc2nc(-c3cc(-c4ccc(NC(=O)C(C)C)cc4)cnc3N)[nH]c2c1`, the growth inhibition in experiment [1] was 47%; in experiment [4], 101% (active). Further, the inhibition is 43% in experiment [2] and 3% in experiment [3]. Besides, the result in experiment [5], in experiment [6], in experiment [7] and in experiment [8] was inactive.

On to `CCCCOC(=O)[C@H](CCC)NC(=O)c1ccc(NS(=O)(=O)c2ccc3nc(N)[nH]c(=O)c3c2)cc1`, for which the growth inhibition in experiment [1] is 3%; in experiment [4], 99% (active). Also, the inhibition in experiment [2] is 66% (active); in experiment [3], -1%. In addition, the result in experiment [5], in experiment [6], in experiment [7] and in experiment [8] was inactive.

Regarding `COc1ccc(Nc2nccc(-c3cccc(NC(=O)c4cc5cc(F)ccc5[nH]4)c3)n2)cc1`, the values for the growth inhibition in experiment [1] and in experiment [4] were 37% and 92% (active), respectively. The inhibition was 3% in experiment [2] and 5% in experiment [3]. The result in experiment [5], in experiment [6], in experiment [7] and in experiment [8] was inactive.

As to `CN(C)c1ccc(CN2CCCC(CNC(=O)c3ccc(-c4cccc(C(F)(F)F)c4)s3)C2)cc1` (stereo not given), the growth inhibition in experiment [1] was 37%; in experiment [4], 89% (active). The inhibition in experiment [2] was 32%; in experiment [3] it was 0%. For the same compound, the outcome in experiment [5], in experiment [6], in experiment [7] and in experiment [8] was inactive.

As to `NC(N)=Nc1nc(-c2cccc(NC(=O)Cc3ccccc3)c2)cs1`, the growth inhibition in experiment [1] is 9%; in experiment [4] it was 99% (active). Also, the figures for the inhibition in experiment [2] and in experiment [3] were 1% and -8%, respectively. For the same compound, the result in experiment [5], in experiment [6], in experiment [7] and in experiment [8] was inactive.

As for `Cc1noc(C)c1-c1cccc(CNCc2ccc(-c3ccc(-c4nc5ccccc5[nH]4)s3)cc2)c1`, the values for the growth inhibition in experiment [1] and in experiment [4] were 79% (active) and 103% (active), respectively. The inhibition in experiment [2] was 41%; in experiment [3], -6%. The outcome in experiment [5], in experiment [6], in experiment [7] and in experiment [8] was inactive.

As for `COc1ccc2c(NN=Cc3ccccc3F)ccnc2c1`, the growth inhibition in experiment [1] was 99% (active); in experiment [4] it was 98% (active). The inhibition in experiment [2] is 15%; in experiment [3], 0%. The result in experiment [5], in experiment [6], in experiment [7] and in experiment [8] was inactive.

With `COc1ccc(-c2nc3c(NCc4ccccc4)nccc3[nH]2)c(OC)c1`, the growth inhibition in experiment [1] was 21%; in experiment [4] it was 99% (active). The results for the inhibition in experiment [2] and in experiment [3] were 16% and 4%, respectively. Moreover, the outcome in experiment [5], in experiment [6], in experiment [7] and in experiment [8] was inactive.

`CCOC(=O)c1ccc(NC(=O)N(Cc2ccc(-c3ccc(CN4CCNCC4)cc3)cc2)Cc2cccnc2)cc1`: the results for the growth inhibition in experiment [1] and in experiment [4] were 34% and 94% (active), respectively. Also, the inhibition in experiment [2] is 13%; in experiment [3], 2%. Moreover, the result in experiment [5], in experiment [6], in experiment [7] and in experiment [8] was inactive.

In the case of `CC(Oc1ccc(Cl)cc1)C(=O)Nc1cc(C(F)(F)F)ccc1N1CCOCC1` (stereo not given), the growth inhibition in experiment [1] and in experiment [4] was 97% (active) in each case. Further, the inhibition in experiment [2] is 14%; in experiment [3], -6%. The result in experiment [5], in experiment [6], in experiment [7] and in experiment [8] was inactive.

With `CC(C)(C)OC(=O)NCC(=O)N(Cc1ccccc1)Cc1ccccc1`, the growth inhibition in experiment [1] was 93% (active); in experiment [4], 97% (active). The inhibition was -10% in experiment [2] and 2% in experiment [3]. The outcome in experiment [5], in experiment [6], in experiment [7] and in experiment [8] was inactive.

As for `CCC[C@@H]([C@@H](CC1CCCCC1)C(=O)N[C@H](C(=O)Nc1nccs1)C(C)(C)SCCOCCOCC)N(O)C=O`, the growth inhibition in experiment [1] was 97% (active); in experiment [4], 100% (active). Besides, the inhibition in experiment [2] is 40%; in experiment [3] it was -5%. The outcome in experiment [5], in experiment [6], in experiment [7] and in experiment [8] was inactive.
